# Source: PubChem BioAssay (several laboratories)
# A selection: hits, their analogues and other compounds. The true share with any hit is near 3.4%.
# TROY NFkB inh: TROY signaling inhibition | Q293 LMP1-TROYcd NF-kB luciferase reporter, 4 h | inhibition, % at 10 µM | AID 1347056 | 0.98% of 360,000 active;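 active = compounds whose plate-normalised and pattern-corrected inhibition of the luciferase reporter signal at the single screening dose is 50% or more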
# Shn3 inh set2: inhibitors of Schnurri-3 3'UTR reporter in osteoblasts. Clone20 osteoblast Shn3 3'UTR firefly luciferase, 24 h. 0.52% of 360,000 active. AID 588674. inhibition, % at 12.5 µM;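 active = mean inhibition of at least 75% with every replicate also reaching 75%; inconclusive = mean inhibition at least 75% but some replicate below; inactive = mean inhibition below 75%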;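 note: 0% = median of neutral control wells and 100% = pilot-screen positive control compound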
# MITF TRPM1 inh: reduces MITF-dependent TRPM1 promoter luciferase signal | SK-MEL-5 TRPM1 promoter luciferase, 24 h | inhibition, % at 12.5 µM | 0.83% of 330,000 active | AID 488899;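 active = mean inhibition across replicates of 60% or more, whatever share of single replicates reaches that level; inconclusive = some that reach 60%, reason not given; inactive = mean inhibition across replicates below 60%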
# TWEAK Fn14 block: blocks TWEAK-Fn14 interaction in a reporter cell assay; TWEAK-stimulated Fn14 reporter cells, luciferase luminescence, 8 h; inhibition, % at 10 µM; 2% of 360,000 active; in the data active = inhibition above about 50%
# HIF-2a block: inhibitors of HIF-2a | 786-0 RCC cells HIF-2a reporter, luciferase luminescence, overnight | inhibition, % at 18.8 µM | 0.72% of 360,000 active;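 active = inhibition of the luminescence signal of 40% or more relative to plate controls, in a single-dose primary screen at 18.75 µM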
# LMP1 NFkB inh: inhibitors of Epstein-Barr LMP1-induced NF-kappaB reporter | LMP1-induced NF-kappaB luciferase reporter cells, luminescence | inhibition, % at 12.5 µM | 0.69% of 350,000 active | AID 504558; in the data active = inhibition above about 41%; inconclusive = no clear call, values can overlap the other calls;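 note: 0% = neutral control wells and 100% = reference inhibitor control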
# Active calls of the source: *; ? = inconclusive; . = not tested or not shown.
SMILES,TROY NFkB inh,Shn3 inh set2,MITF TRPM1 inh,TWEAK Fn14 block,HIF-2a block,LMP1 NFkB inh
CCOC(=O)c1ccc(-n2c(CN3CCC(O)CC3)nc3ccc([N+](=O)[O-])cc3c2=O)cc1,53.1*,-14.0,5.1,28.6,-49.4,-6.0
Cc1ccc(/C=C(\C#N)C(=O)NCC2CCCO2)o1 (centres undefined),-14.3,-4.1,-8.2,-0.4,-53.4,2.6
CC(C)(C)OC(=O)N(CCc1ccccc1)Cc1ccc(OCc2cccc(NC(=O)C3CCCC3)c2)cc1,-8.2,9.8,2.8,4.4,-1.3,-6.3
C=CCN=c1scc(-c2ccco2)n1/N=C/c1ccc(O)c(O)c1O,-6.6,91.3*,-25.9,47.8,-108.6,-45.8
CC1(C)Cc2nc3sc4c(SCC(=O)O)ncnc4c3cc2CO1,-34.1,10.2,15.1,16.6,15.9,52.3*
CCN(CC)CCNC(=O)c1ccc2c(c1NCCO)C(=O)c1ccccc1C2=O,42.5,25.4,.,87.3*,61.6*,.
CC(C)C[C@H]1CNC(=S)N1CC1CCN(CCCC2CCCCC2)CC1,1.1,37.5,0.3,3.0,-8.7,6.1
N=P(N1CCOCC1)(N1CCOCC1)C12CC3CC(CC(C3)C1)C2,.,3.5,0.6,81.0*,12.5,4.1
CC1=C(C(=O)N2CCCCCC2)CC(CC(=O)NCCc2ccccn2)C(=O)N1CCC1=CCCCC1 (centres undefined),11.3,.,.,9.0,10.7,.
CC(=O)N(C1=C(N)C(=O)c2ccccc2C1=O)C(C)C,1.0,-24.1,7.8,17.6,5.6,3.4
COc1ccc(CC(=O)Nc2cc(S(C)(=O)=O)ccc2Cl)cc1S(=O)(=O)N1CCOCC1,1.6,-8.7,-2.7,-3.2,14.0,-3.5
Cc1cccc(N=C2NN=C(c3ccc4c(c3)OCCO4)CS2)c1,56.7*,-46.7,-43.4,54.5*,-190.2,-23.1
CCC(=O)NC(c1ccc(C)cc1)c1ccc2cccnc2c1O (centres undefined),21.7,89.8*,?,20.6,15.6,?
O=C(Nc1ccccc1)c1cc(C2CCCN(C(=O)CCc3ccccc3)C2)on1 (centres undefined),11.7,-14.0,.,3.1,-295.2,.
CC(C)C(OC(=O)CN1C(=O)c2ccccc2C1=O)C(=O)NC1CCCC1 (centres undefined),-9.4,-99.7,-2.2,35.7,5.0,-5.5
O=C(CCCN1C(=O)c2ccccc2C1=O)Nc1cccc(S(=O)(=O)NC2=NCCC2)c1,-3.2,-16.3,-0.8,-6.8,11.8,8.3
CC(c1ccccc1)c1nnc(NC(=O)Nc2ccccc2F)s1 (centres undefined),-11.8,-65.2,-77.0,-22.0,-202.5,46.1*
OCC1OC(c2ccc(OCc3ccccc3)cc2OCc2ccccc2)C(O)C1O (centres undefined),0.0,15.5,.,10.6,-4.9,6.0
COc1cccc(-n2c(N)cc(=O)nc2SCC(=O)N2CCN(c3ccccc3)CC2)c1,-7.8,-4.2,-5.1,9.6,9.6,-2.1
Cc1cn([C@@H](CCCCNC(=O)OC(C)(C)C)C(=O)NCCCCCCCCCCC(=O)N2CCN(C(=O)OC(C)(C)C)CC2)nn1,70.4*,90.2*,65.2*,87.7*,4.8,7.9
COc1ccccc1Cn1c(=S)[nH]c2cc(C(=O)N3CC(C)CC(C)C3)ccc2c1=O (centres undefined),30.5,3.8,.,-1.5,-8.6,0.2
CCOC(=O)C1CCN(CC(=O)Nc2c(C(=O)OC)[nH]c3ccc(Cl)cc23)CC1,47.5,68.8,40.1,64.0*,7.0,17.4
O=c1cc(CN2CCN(c3ccccc3)CC2)nc2scc(-c3ccccc3)n12,58.1*,11.8,10.0,41.9,-38.5,-3.5
CC1CCN(CC(C)OC(=O)c2ccc3c(c2)OCCO3)CC1 (centres undefined),-36.0,-13.9,-21.9,-2.5,-24.6,6.1
CC(=O)Nc1cccc(-c2ccnc3c2CC(C(=O)Nc2cccc(OC(F)(F)F)c2)O3)c1 (centres undefined),25.0,64.1,.,18.4,29.8,.
SMILES,TROY NFkB inh,Shn3 inh set2,MITF TRPM1 inh,TWEAK Fn14 block,HIF-2a block,LMP1 NFkB inh
Cc1ccc(-c2nc(-c3ccccc3)no2)cc1,47.0,23.9,-0.1,62.0*,-110.9,-13.7
CCOc1cccc2sc(N(CCCN(C)C)C(=O)c3ccc(C(=O)c4ccccc4)cc3)nc12,-22.1,6.5,11.6,92.2*,-6.3,-11.4
CCC(=O)NC(c1ccc(C)cc1)c1cc([N+](=O)[O-])c2cccnc2c1O (centres undefined),-9.0,7.9,6.4,23.1,-1.2,16.8
O=C1NC(Cc2ccccc2)C(=O)N1Cc1cc([N+](=O)[O-])cc2c1OCOC2 (centres undefined),-3.4,73.8,-4.3,-0.6,14.8,55.2*
COc1ccc(-n2cnc3c(cnn3CCC#N)c2=N)cc1,8.2,-6.9,-6.3,-12.4,-23.7,84.7*
CCCC(=O)C1=C(O)C(C(=O)OC)C(C)(C)CC1=Nc1ccncc1 (centres undefined),-2.0,2.4,13.6,-3.1,0.5,77.1*
CCc1cccc(NC(=O)COC(=O)c2c(C)nn(-c3ccccc3)c2C)c1,-14.2,-79.3,.,1.8,-11.3,3.5
O=C(CSc1ccc(Cl)cc1)Nc1cccc(-c2nc3ncccc3o2)c1,67.5*,25.1,12.2,70.6*,-55.3,6.9
C=CCn1c(C)cc(C(=O)COC(=O)COc2ccccc2C#N)c1C,-31.0,7.9,-2.5,6.3,10.7,0.3
CCOC(=O)c1ccc(-n2c(CN3CCN(CC)CC3)nc3ccc([N+](=O)[O-])cc3c2=O)cc1,29.6,13.8,15.6,14.6,-10.4,1.3
COc1ccc(C2=Nn3c(nnc3-c3ccccc3Cl)SC2)cc1OCC1CC1,60.7*,54.4,35.8,32.4,24.2,12.2
C(=C\c1ccccc1)/CN1CCN(C(c2ccnc3ccccc23)c2nnnn2C2CCCC2)CC1 (centres undefined),3.3,19.3,.,-2.4,13.8,.
COC(=O)c1cc(=O)n(Cc2ccc3c(c2)OCO3)c(=Nc2ccc(F)cc2)s1,21.5,-5.4,7.4,41.7,0.3,-2.1
O=C(Nc1ccc(C(=O)O)cc1)Nc1ccc([N+](=O)[O-])cc1,12.2,-5.9,15.0,16.7,11.7,-3.0
O=C(/C=C/c1ccccc1)Nc1ncn[nH]1,-9.4,17.8,24.1,69.7*,-14.9,-17.3
CCCNC(=O)c1cc(-c2ccc3c(c2)OCO3)on1,-14.5,-33.6,-46.6,50.6*,-202.7,-12.4
O=C(COC(=O)c1ccccc1-n1cnnn1)c1ccc(F)cc1,64.1*,-104.7,-55.1,52.8*,-110.5,3.8
Nn1cnc2scc(-c3ccco3)c2c1=O,8.4,8.4,10.8,17.6,-36.4,-2.6
O=C1CNC(=S)N1c1nc(-c2ccccc2)cs1,-35.9,-137.2,-85.2,-9.4,-266.1,-16.5
Oc1c(C=Nc2ccccc2)sc2ccccc12,36.6,-53.6,-18.3,67.5*,-267.2,-48.4
C[C@H](NC(=O)Cc1ccccc1)C(=O)N1CCC2(CC1)NCCc1[nH]cnc12,0.1,8.2,-12.7,-6.9,6.0,-15.3
Cc1cnc(C=NNC(N)=S)c2cccc(N)c12,11.7,84.5,65.7*,38.1,-12.3,12.1
